# Shown are actives, neighbours in structure and some others; about 3% of the full set was active somewhere.
# VDR inhibitor: Inhibitors of the vitamin D receptor (VDR): qHTS; Vitamin D3 receptor (Homo sapiens), P11473; VDR-SRC2-3 peptide fluorescence polarization, 2 h; Potency, µM, hits mostly inhibitors; actives 0.93% (n = 400,000); AID 504847, 2011
# Target sequence (P11473 whole entry, looked up): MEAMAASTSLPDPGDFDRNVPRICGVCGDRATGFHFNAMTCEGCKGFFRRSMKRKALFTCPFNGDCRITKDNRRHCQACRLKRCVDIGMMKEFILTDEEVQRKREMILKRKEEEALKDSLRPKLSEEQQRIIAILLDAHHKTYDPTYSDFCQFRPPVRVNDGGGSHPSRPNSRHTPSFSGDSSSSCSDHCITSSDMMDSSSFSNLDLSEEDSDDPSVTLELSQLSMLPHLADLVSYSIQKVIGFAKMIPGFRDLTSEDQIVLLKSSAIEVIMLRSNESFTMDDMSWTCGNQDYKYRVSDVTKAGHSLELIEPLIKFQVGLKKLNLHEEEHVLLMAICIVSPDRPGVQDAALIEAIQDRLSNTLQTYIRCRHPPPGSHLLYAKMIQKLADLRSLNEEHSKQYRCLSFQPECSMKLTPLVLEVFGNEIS
#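 Reagent solutions, kept cold and dark, are dispensed first; compounds are then pinned in at 23 nl, plates briefly spun, and incubated 2 h at ambient temperature. Inhibition of VDR–SRC2-3 peptide binding is read by fluorescence polarization.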
# TSG101-PTAP inh: qHTS Assay for Iinhibitors of HIV-1 Budding by Blocking the Interaction of PTAP/TSG101 | Tumor susceptibility gene 101 protein (Homo sapiens), Q99816 | Fluorescence polarization, FITC-PTAP peptide / Tsg101 binding | Potency, µM (doses to about 115 µM), usual class: inhibitors | 340,000 tested, under 10 active; active means well fitted inhibition curve with a large enough effect in the main read-out, with a control signal flat, not every such curve was filed as active; inconclusive means small, poorly fitted or top-dose-only effect, or effect the other way, or a change in a side signal; inactive means no such curve, though single readings can be large or run the other way
#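 FP read-out: FITC-PTAP peptide, 50 nM final, binding Tsg101 binding domain, 10 uM final; 20 min, r.t.; 10 mM HEPES pH 7.5, 0.15 M NaCl, 0.01% Tween 20, 3 mM EDTA, 0.1 mM TCEP.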
# PLK1 PBD block: qHTS for Inhibitors of PLK1-PDB (polo-like kinase 1 - polo-box domain): Primary Screen. Serine/threonine-protein kinase PLK1 (Homo sapiens), P53350. Plk1 PBD binding of FITC phosphopeptide, fluorescence polarization. Potency, µM, actives largely listed as inhibitors. actives 2.8% (n = 360,000); further: series mostly up to about 57 µM; nearly all actives have a fitted effect of over 65% in size
# KAT2A inh: qHTS Assay for Inhibitors of GCN5L2; Histone acetyltransferase KAT2A (Homo sapiens), Q92830; actives 0.21% (n = 390,000); Potency, µM (top dose mostly 58.9 µM), hits mostly inhibitors; GCN5L2 HAT assay, ThioGlo1 CoA-SH fluorescence; AID 504327, 2011
#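 Compounds, pin-transferred from DMSO stocks, meet 20nM GCN5L2 for 15 min before the reaction begins with H3(1-25) peptide (75uM) and acetyl-CoA (70uM). Thiol-reactive ThioGlo1 reports CoA release over 20 min at room temperature.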
# USP1-UAF1 inh: Inhibitors of USP1/UAF1: Primary Screen. Ubiquitin carboxyl-terminal hydrolase 1 (Homo sapiens), O94782. Potency, µM (series often up to 57.1 µM), hits mostly inhibitors. AID 743255, 2014. actives 0.23% (n = 390,000). recombinant USP1/UAF1, Ub-Rhodamine cleavage fluorescence; further: nearly all actives have a fitted effect of over 60% in size
#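 USP1/UAF1 complex at 1 nM was preincubated with compound for 15 min at room temperature, then Ub-Rho substrate (150nM final) was added. Fluorescence (480/540 nm) was read kinetically, 6 reads every 60 seconds.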
# A number is an active result; . = inactive; ? = inconclusive; / = no result given. Unless noted, the call rests on the fitted dose curve; in most records, active means well fitted curve in the direction sought with a large enough effect; inconclusive means small, poorly fitted or top-dose-only effect, or another doubt; inactive means no such curve, though single readings can be large; an effect the other way counts as inactive or inconclusive.
SMILES,VDR inhibitor,TSG101-PTAP inh,PLK1 PBD block,KAT2A inh,USP1-UAF1 inh
CC(C)CCSc1cc(NCCO)c([N+](=O)[O-])c2nonc12,.,.,.,.,.
COc1cc(CN2c3ccccc3C(=O)CS2(=O)=O)cc(OC)c1,.,.,.,.,.
COc1ccc2c(Cl)c(C(=O)N/N=C3\CCCC(=O)C3)sc2c1,.,?,.,.,16µM
COc1ccccc1C(=O)NCc1nnnn1-c1ccc(C)c(C)c1,.,/,/,.,.
CN(C(=S)NC(=O)C1CCCC1)c1ccccc1,/,/,30µM,/,.
S=C(NCCCN1CCOCC1)Nc1ccc(-c2nc3ccccc3[nH]2)cc1,.,.,23.8µM,.,.
CCOC(=O)C1(CC2CCCCO2)CCN(C(=O)Nc2cccc(SC)c2)CC1 (stereo unspecified),.,.,21µM,.,.
Cc1ccc(N=Nc2c(C)[nH]n(-c3ccccc3)c2=O)c(C)c1,?,.,8.4µM,.,?
COc1cccc(CNC(=O)CCNC(=O)c2ccc(Br)o2)c1,?,.,13µM,.,.
O=C(COC(=O)c1c2ccccc2cc2ccccc12)NCC(F)(F)F,.,.,.,.,.
CCc1ccc(NC(=O)C2CCN(S(=O)(=O)c3ccc4c(c3)CC(C)N4C(C)=O)CC2)cc1 (stereo unspecified),.,.,.,.,.
Cc1cccc(-n2cnc3cc([N+](=O)[O-])ccc32)c1,.,.,17µM,.,.
CC1=C(C)CS(=O)N(c2ccc(S(N)(=O)=O)cc2)C1 (stereo unspecified),7.9µM,.,1.5µM,.,.
CC(C)C(=O)NN(C(=O)C(C)C)c1nc2ccccc2s1,.,.,.,.,.
CCn1c(O)c(C=Nc2ccccc2)oc1=S,.,.,26.7µM,.,.
Cn1nc(-c2ccccc2)c2nc3ccccc3nc21,.,?,21µM,.,?
COC(=O)c1cc(Cc2ccc(N)c(C(=O)OC)c2)ccc1N,.,.,.,.,.
Cc1c(Cl)cccc1NC(=O)C(=O)NCC(c1cccnc1)N1CCN(c2ccccc2)CC1 (stereo unspecified),.,/,/,.,.
O=c1c(-c2ccccc2)nc2cnc(N3CCOCC3)nc2n1CCc1ccccc1,.,/,/,?,/
COc1ccccc1C1C2C(=O)N(c3ccccc3)C(=O)C2ON1c1ccccc1 (stereo unspecified),.,.,.,.,.
O=S(=O)(Cc1ccccc1)N=Nc1c(O)[nH]c2ccc(Br)cc12,79µM,.,?,.,.
CCCC(=O)Nc1cc2nn(-c3ccc(OC)cc3)nc2cc1C,.,/,/,.,.
O=C1C(Cl)=C(Nc2ccc3cn[nH]c3c2)C(=O)c2ccccc21,?,.,13µM,.,16µM
Cc1cccc(-n2ncc(C(=O)N3CCN(C4CCCCC4)CC3)c2C2CCN(C(=O)OC(C)(C)C)CC2)c1,.,/,/,.,.
O=C(C(=O)N1CCOCC1)c1c[nH]c2ccccc12,.,.,.,.,.
SMILES,VDR inhibitor,TSG101-PTAP inh,PLK1 PBD block,KAT2A inh,USP1-UAF1 inh
Cc1cc2nnc(SCc3ccc(F)cc3)n2c2ccccc12,.,/,/,.,.
COCCNC(=S)N1CCN(c2nc(-c3ccc(F)cc3)cs2)CC1,.,.,.,.,.
NS(=O)(=O)c1ccc(NCc2c(F)cccc2Cl)cc1,.,.,.,.,.
O=C(Nc1ccccc1[N+](=O)[O-])c1cncc(Br)c1,.,.,30µM,.,.
COc1ccc(-c2oc3ccccc3c(=O)c2OCC(=O)O)cc1,.,.,12µM,.,.
Nc1cc(N)nc(SCC(=O)Nc2ccccc2)n1,.,.,.,.,.
Cc1cc(C)c2c(c1)NC(C(=O)O)C1CC=CC21 (stereo unspecified),.,.,3µM,28µM,?
O=C(CCN1CCCC1)c1cccs1,?,.,11µM,.,.
COc1cccc(C(CNC(=O)c2ccc(Cl)c(S(=O)(=O)N3CCCC3)c2)N(C)C)c1 (stereo unspecified),.,.,.,.,.
Cc1ccc2nc(-c3cccc(S(=O)(=O)N4CCCC4)c3)cn2c1,.,.,.,.,.
CCCN1C(=O)SC(CC(=O)Nc2ccc(C)cc2)C1=O (stereo unspecified),.,.,.,.,.
Cc1ccc(C)c(/C=C/C(=O)c2ccccc(=O)c2O)c1,45µM,.,?,.,.
CC(C)[C@H](NC(=O)C1CCN(S(=O)(=O)c2ccc(F)cc2)CC1)C(=O)NCc1ccco1,.,.,26.7µM,.,.
Cc1ccc(NC(=O)Cn2sc3nc(C)cc(C)c3c2=O)c(Cl)c1,?,.,1.5µM,28µM,.
O=C(Nc1nc(-c2ccccc2Cl)cs1)c1cccnc1,.,.,.,.,.
COc1ccc(N(C(=O)CNC(=O)c2ccco2)C(C(=O)NC2CCCCC2)c2ccco2)cc1 (stereo unspecified),.,.,.,.,.
CCCCCCCC1CC(/C(C)=N/NC(N)=O)OC1=O (stereo unspecified),45µM,.,12µM,.,.
Cc1ccc(SCC(=O)N2CCCC2)cc1,.,.,.,.,.
O=C1C(=O)c2ccccc2C(O)=C1CCCCl,.,.,.,.,20µM
CCOc1cc(CNc2ccc(O)cc2)cc(Cl)c1OCc1ccccc1,.,/,/,.,28.2µM
O=C(c1ccc(Cl)c(Cl)c1)N1CCC(=O)N(C(CO)Cc2ccccc2)CC1 (stereo unspecified),?,.,27µM,/,.
Clc1ccccc1-c1nnc2sc(CCc3ccccc3)nn12,50µM,/,7.5µM,.,.
O=S(=O)(c1ccccc1)N1CCC[C@@]2(CCN(C(c3ccccc3)c3ccccc3)C2)C1,.,/,/,.,/
CN1CCN(CC(=O)c2cc(C(C)(C)C)c(O)c(C(C)(C)C)c2)CC1,71µM,.,.,.,.
Cc1ccnc(SCc2ccc(C(=O)O)cc2)n1,.,.,12µM,.,.
c1ccc2[nH]c(CSc3ncnc4c3oc3ccccc34)nc2c1,.,.,.,40µM,.
Cc1ccc(N=Cc2nc(-c3ccco3)oc2O)cc1,.,.,.,.,?
O=S(=O)(c1cccc(F)c1)N1CCc2sccc2C1c1ccc(OC(F)(F)F)cc1 (stereo unspecified),.,.,.,.,.
CC(NC1=CC(=O)c2cccnc2C1=O)C(O)c1ccccc1 (stereo unspecified),?,.,?,/,5.6µM

# Screening results (PubChem)
